In the library only some 4.1% were active in any assay of this set; here they are far more common.
ssDAF12 agonist = activates DAF-12 receptor from parasite S. stercoralis; HEK293 ssDAF-12/GRIP1 lit1-tk-luc reporter, luminescence; % of 3 µM dafachronic acid response; activation, % at 6.8 µM; 1% of 370,000 active; AID 652126;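 active means activation above the mean over all tested compounds plus 3 SD, cut at about 0.9% in these data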;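 further: 0% = DMSO-only wells and 100% = 3 µM delta7-dafachronic acid wells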
hcDAF12 agonist = activates DAF-12 receptor from parasite H. contortus; HEK293 hcDAF-12 lit1-tk-luc reporter, luminescence; 0% DMSO, 100% Δ7-dafachronic acid; activation, % at 6.8 µM; 1.4% of 370,000 active;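 active means activation above the mean of all tested compounds plus 3 SD, cut at about 5.5% in these data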;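 further: 100% = response to 3 µM Δ7-dafachronic acid high control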
hgDAF12 agonist = activates the H. glycines DAF-12 receptor ligand-binding domain; HEK293 GAL4-hgDAF12 UAS-luciferase reporter, agonist luminescence; normalized to butyrate control; 1.8% of 370,000 active; activation, % at 6.8 µM;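 active means activation above a cutoff set at the mean of all screened compounds plus 3 SD, cut at about 10% in these data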;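 further: 0% = DMSO wells and 100% = sodium butyrate wells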
DAX1 inh-1 = inhibits human nuclear receptor DAX1; P51843; HEK293 Gal4-DAX1 luciferase reporter, luminescence; inhibition, % at 6.75 µM; 0.99% of 340,000 active; AID 504766;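 active means inhibition above the mean over all tested compounds plus 3 SD, cut at about 4.2% in these data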;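 further: 0% = DAX1-transfected cells with DMSO and 100% = empty-vector control cells with DMSO; inhibition shows as a rise in luminescence from relieved DAX1 repression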
Target sequence (P51843 207-470 limits assumed): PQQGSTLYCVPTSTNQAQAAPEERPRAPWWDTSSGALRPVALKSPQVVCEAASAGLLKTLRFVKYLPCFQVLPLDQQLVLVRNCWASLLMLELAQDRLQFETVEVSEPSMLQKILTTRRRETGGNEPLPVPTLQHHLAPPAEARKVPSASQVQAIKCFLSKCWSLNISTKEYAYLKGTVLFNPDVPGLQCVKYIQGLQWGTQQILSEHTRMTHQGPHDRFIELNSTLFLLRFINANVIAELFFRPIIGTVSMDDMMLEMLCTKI
DAX1 inh-2 = DAX1 (NR0B1) inhibition, primary screen; AID 652010; HEK293T StAR-luciferase reporter, SF-1/DAX-1 repression relief; inhibition, % at 6.8 µM; 1.1% of 370,000 active;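 active means inhibition above the mean over all tested compounds plus 3 SD, cut at about 3.6% in these data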;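 further: 0% = DAX-1 cells with DMSO and 100% = cells lacking DAX-1 with DMSO; higher inhibition means more luminescence from relief of DAX-1 repression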
LXRb hcDAF ctr = LXR-beta agonism as hcDAF-12 counter-screen. shares compounds with hcDAF12 agonist. HEK293 Gal4-LXR tk-luc reporter, luminescence, 24 h; normalized: DMSO 0%, positive control 100%. activation, % at 6.8 µM. 3,400 tested, under 10 active. AID 743027;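 active means mean percent activation of the reporter above a cutoff set as the average over tested compounds plus their standard deviation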
Target sequence (P55055 whole entry, looked up, the tested form may be a part): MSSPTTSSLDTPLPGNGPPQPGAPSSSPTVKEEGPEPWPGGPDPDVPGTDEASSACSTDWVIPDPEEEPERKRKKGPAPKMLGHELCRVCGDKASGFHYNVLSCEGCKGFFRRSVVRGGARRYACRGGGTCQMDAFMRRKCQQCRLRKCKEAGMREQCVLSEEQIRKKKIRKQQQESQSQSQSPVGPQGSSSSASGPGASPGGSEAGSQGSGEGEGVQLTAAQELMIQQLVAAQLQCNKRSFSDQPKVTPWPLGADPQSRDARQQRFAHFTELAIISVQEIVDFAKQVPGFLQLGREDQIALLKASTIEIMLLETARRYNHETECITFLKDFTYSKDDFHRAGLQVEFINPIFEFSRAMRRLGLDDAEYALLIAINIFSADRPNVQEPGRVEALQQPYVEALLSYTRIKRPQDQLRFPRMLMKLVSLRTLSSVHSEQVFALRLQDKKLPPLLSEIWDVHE
hcDAF12 conf = confirmation of H. contortus DAF-12 agonists; shares compounds with hcDAF12 agonist; HEK293 hcDAF-12 lit1-tk-luc reporter, luminescence; % of Δ7-dafachronic acid response; activation, % at 6.8 µM; 61% of 3,400 active; AID 743032;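 active means mean activation across triplicate tests above the threshold derived from the earlier primary screen, cut at about 5.5% in these data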;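 further: 0% = DMSO only wells and 100% = 3 µM Δ7-dafachronic acid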
hgDAF12 ag = confirmation of H. glycines DAF-12 agonists | shares compounds with hgDAF12 agonist | HEK293 GAL4-hgDAF12 luciferase reporter, agonist mode; percent of butyrate response | AID 743050 | 80% of 3,300 active | activation, % at 6.8 µM;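 active means mean activation over triplicate wells above the hit cutoff derived from the earlier primary screen, cut at about 11% in these data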;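 further: 0% = DMSO low control and 100% = 2 mM sodium butyrate high control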
LXR ag 2 = activates human LXR-beta, counter-screen for DAF-12 agonists; shares compounds with hgDAF12 agonist; HEK293 Gal4-LXR luciferase reporter, 24 h; activation, % at 6.8 µM; 3,300 tested, under 10 active; AID 743051;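 active means mean activation of the triplicate above a set limit carried over from the primary screen, none filed active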
Active calls of the source: *; . = no result given.

SMILES	ssDAF12 agonist	hcDAF12 agonist	hgDAF12 agonist	DAX1 inh-1	DAX1 inh-2	LXRb hcDAF ctr	hcDAF12 conf	hgDAF12 ag	LXR ag 2
COC(=O)C1=C(C)N(Cc2cccc(C(F)(F)F)c2)C(=NCc2ccc(C(F)(F)F)cc2)NC1c1cccc(F)c1 (stereo not drawn)	-1.0	1.0	2.0	.	-1.1	.	.	.	.
O=C(CCC(C(=O)c1ccccc1)c1ccccc1)c1ccccc1 (stereo not drawn)	-1.0	-0.3	-0.3	0.5	0.3	.	.	.	.
Cc1ccccc1C(=O)O/N=C(\N)c1ccncc1	-0.4	3.4	15.0*	0.8	2.1	.	.	13.0*	0.5
Cc1ccc2nc(SCn3nnc4ccccc4c3=O)[nH]c2c1	1.8*	9.8*	24.1*	4.1	4.1*	1.2	10.4*	16.0*	0.6
CCCCN1CCN(C(=O)C2CCCN(C(=O)c3ccc4c(c3)NC(=O)CS4)C2)CC1 (stereo not drawn)	-1.2	-2.1	4.7	.	-0.2	.	.	.	.
O=C(O)c1ccc(N/N=C/c2cc3c(cc2[N+](=O)[O-])OCO3)cc1	-1.3	-2.7	-0.1	-1.0	-1.3	.	.	.	.
Cc1ccc2nc(NC(=O)CCn3cccc3)sc2c1	-1.7	2.1	14.8*	1.9	2.7	.	.	8.8	0.2
COC(=O)CSc1nc2cc(OC)ccc2cc1C#N	-0.4	8.2*	15.2*	4.3*	3.8*	1.5	7.8*	23.1*	0.9
CS(=O)(=O)c1ccc2nc(NC(=O)c3cccs3)sc2c1	0.6	6.3*	14.8*	-2.0	4.0*	.	.	16.4*	0.8
Cc1ccc(NC(=S)NC(=O)C2CCC2)cc1C	-0.2	4.6	13.8*	0.6	1.0	.	.	10.9*	0.3
CN(C)/C=N/C1=C(C#N)C(c2cccs2)c2ccc3ccccc3c2O1 (stereo not drawn)	1.0*	9.4*	23.8*	0.9	-1.6	0.2	8.5*	13.6*	0.2
O=c1c(-c2ccc(O)cc2)coc2cc(O)cc(O)c12	0.2	2.6	16.6*	4.2*	2.9	.	.	9.5	0.4
COCCN1Cc2c(sc(C)c2C)N(C(=O)c2ccccc2)C1	1.7*	9.2*	14.2*	1.7	1.8	-0.1	3.1	7.6	0.2
N#CCC[C@@H]1CC[C@]2(CCCN(C(=O)c3cccnc3)C2)O1	-1.4	-1.1	4.4	.	0.7	.	.	.	.
COc1cccc(/C=C/C(=O)Nc2cccc(C(C)=O)c2)c1OC	-1.4	0.4	9.8	-0.1	1.5	.	.	.	.
CC(C)(C)c1ccc(C(=O)NNC(=O)C2CCCCC2)cc1	-1.2	-0.9	0.7	3.3	0.6	.	.	.	.
O=C(CSc1nnc(COc2ccc(Cl)cc2)n1Cc1ccco1)Nc1ccc2c(c1)OCO2	-1.7	2.4	1.3	.	-0.4	.	.	.	.
Cc1ccc2nc(-c3ccc(NC(=O)CSc4nnc(-c5cc(C)[nH]n5)n4N)cc3)sc2c1	-0.1	1.4	13.5*	.	4.4*	.	.	11.5*	0.6
CN(Cc1ccccc1)C(=O)c1cccc(NC(=O)Cc2ccc(NC(=O)C3CCN(C(=O)C4CCC4)CC3)cc2)c1	-1.1	-1.9	-2.3	-0.3	-1.1	.	.	.	.
COc1ncccc1-c1nnn(-c2ccc(C)cc2)n1	-0.2	2.7	16.7*	0.6	1.7	.	.	16.6*	0.8
CC1(c2ccc(Cl)cc2Cl)NC(=O)N(CC(=O)NCCC2=CCCCC2)C1=O (stereo not drawn)	-0.8	1.0	-2.3	1.0	-3.3	.	.	.	.
Oc1ccc(-c2cnc(-c3ccc(O)cc3)nc2)cc1	1.2*	6.9*	17.2*	-2.0	3.4	2.8	8.7*	17.5*	1.4
CSc1ccc(NC(=O)Nc2cc(C)ccn2)cc1	0.9*	7.0*	19.2*	2.2	3.0	2.0	9.5*	17.6*	1.2
COc1cc(/C=N/O)ccc1OCc1ccc(Cl)cc1	0.5	7.9*	18.8*	.	4.0*	1.2	5.7*	15.3*	1.0
Brc1ccccc1/C=N/Nc1ccc2ccccc2n1	2.5*	11.5*	25.2*	1.6	3.2	1.5	12.9*	22.3*	1.1
SMILES	ssDAF12 agonist	hcDAF12 agonist	hgDAF12 agonist	DAX1 inh-1	DAX1 inh-2	LXRb hcDAF ctr	hcDAF12 conf	hgDAF12 ag	LXR ag 2
COc1ccccc1N1CCN(c2ccc(-c3ccccc3)nn2)CC1	1.3*	7.1*	18.0*	-3.2	3.2	0.9	4.4	8.2	0.7
CC1=NC(=O)C(N=Nc2cccc(O)c2)N1c1ccccc1 (stereo not drawn)	0.2	9.3*	14.2*	2.2	1.2	0.8	12.4*	16.3*	0.6
COc1ccc2c(c1OC)OCC2C (stereo not drawn)	-0.8	-1.8	-1.9	0.4	-0.3	.	.	.	.
O=C(N=Nc1c(O)[nH]c2ccccc12)c1ccco1	0.7	9.8*	18.5*	4.4*	2.5	1.2	10.3*	17.3*	0.6
NC(=S)N1OC[C@@H]2COc3ccc4ccccc4c3[C@@H]21	-0.8	2.6	21.2*	1.3	-1.4	.	.	8.4	0.2
O=[N+]([O-])c1nccn1CC(O)CCN1CCOCC1 (stereo not drawn)	-1.2	1.3	1.7	.	1.6	.	.	.	.
CN1C(=O)C2C=CC1C1C(=O)N(c3ccccc3)C(=O)C21 (stereo not drawn)	0.8	9.5*	17.3*	3.5	4.0*	1.4	6.2*	0.0	0.0
Cc1cc(C)c(C#N)c(SCc2nc3ccccc3[nH]2)n1	3.6*	17.9*	14.8*	4.8*	3.5	1.0	11.4*	11.7*	0.4
CCOC(=O)c1cc2c(c(-c3cccc(-c4cc5ccccc5o4)c3)n1)[C@@H](CCO)N(S(=O)C(C)(C)C)C2 (stereo partly drawn)	-1.4	1.0	1.8	.	0.4	.	.	.	.
N/C(=N\OC(=O)c1ccc(Cl)cc1Cl)c1ccncc1	-0.8	1.1	6.8	-0.7	0.8	.	.	.	.
CC(C)C[C@H](NC(C)(C)C(=O)NC1CCCCC1)C(=O)NCC(c1ccccc1)c1ccccc1	-1.4	-0.9	3.0	.	.	.	.	.	.
CC(=O)Nc1ccc(C(=O)Nc2ccc3c(c2)OCO3)cc1	-0.9	-0.2	6.5	1.6	0.7	.	.	.	.
C[C@@H]1CN([C@@H](C)CO)C(=O)CCCn2nncc2CO[C@H]1CN(C)CC1CCCCC1	-0.3	2.0	-0.4	.	-0.3	.	.	.	.
CN(C)CCNC(=O)C1Cc2c(-c3ccccc3Oc3ccccc3)ccnc2O1 (stereo not drawn)	-1.1	-2.1	-2.7	.	0.1	.	.	.	.
COc1cccc(C(=O)Cn2c(=N)n(C)c3ccccc32)c1	3.2*	18.0*	17.3*	-0.9	3.5	2.1	17.2*	19.6*	1.1
COC(=O)C1CCN(C(=O)c2oc3c(Cl)cc(C)cc3c2C)CC1	0.4	3.5	13.9*	1.2	2.2	.	.	16.0*	0.6

Screening results: PubChem BioAssay, The Scripps Research Institute Molecular Screening Center
